Source: PMC4336329 (PLoS ONE, 2015)
The whole screen tested about 310,000 compounds, of which about 14,000 (4.5%) showed an effect of 50% or more. The effect is printed as a negative number. The sample as a whole holds a higher share of strong results than the screen did.

What follows are molecules tested against human ether-à-go-go-related gene (hERG) potassium channel (human, UniProt Q12809) (assay: primary screen, population patch clamp on CHO cells stably expressing hERG; higher = less effect of the substance).
Chain of human ether-à-go-go-related gene (hERG) potassium channel (Q12809 whole entry, looked up): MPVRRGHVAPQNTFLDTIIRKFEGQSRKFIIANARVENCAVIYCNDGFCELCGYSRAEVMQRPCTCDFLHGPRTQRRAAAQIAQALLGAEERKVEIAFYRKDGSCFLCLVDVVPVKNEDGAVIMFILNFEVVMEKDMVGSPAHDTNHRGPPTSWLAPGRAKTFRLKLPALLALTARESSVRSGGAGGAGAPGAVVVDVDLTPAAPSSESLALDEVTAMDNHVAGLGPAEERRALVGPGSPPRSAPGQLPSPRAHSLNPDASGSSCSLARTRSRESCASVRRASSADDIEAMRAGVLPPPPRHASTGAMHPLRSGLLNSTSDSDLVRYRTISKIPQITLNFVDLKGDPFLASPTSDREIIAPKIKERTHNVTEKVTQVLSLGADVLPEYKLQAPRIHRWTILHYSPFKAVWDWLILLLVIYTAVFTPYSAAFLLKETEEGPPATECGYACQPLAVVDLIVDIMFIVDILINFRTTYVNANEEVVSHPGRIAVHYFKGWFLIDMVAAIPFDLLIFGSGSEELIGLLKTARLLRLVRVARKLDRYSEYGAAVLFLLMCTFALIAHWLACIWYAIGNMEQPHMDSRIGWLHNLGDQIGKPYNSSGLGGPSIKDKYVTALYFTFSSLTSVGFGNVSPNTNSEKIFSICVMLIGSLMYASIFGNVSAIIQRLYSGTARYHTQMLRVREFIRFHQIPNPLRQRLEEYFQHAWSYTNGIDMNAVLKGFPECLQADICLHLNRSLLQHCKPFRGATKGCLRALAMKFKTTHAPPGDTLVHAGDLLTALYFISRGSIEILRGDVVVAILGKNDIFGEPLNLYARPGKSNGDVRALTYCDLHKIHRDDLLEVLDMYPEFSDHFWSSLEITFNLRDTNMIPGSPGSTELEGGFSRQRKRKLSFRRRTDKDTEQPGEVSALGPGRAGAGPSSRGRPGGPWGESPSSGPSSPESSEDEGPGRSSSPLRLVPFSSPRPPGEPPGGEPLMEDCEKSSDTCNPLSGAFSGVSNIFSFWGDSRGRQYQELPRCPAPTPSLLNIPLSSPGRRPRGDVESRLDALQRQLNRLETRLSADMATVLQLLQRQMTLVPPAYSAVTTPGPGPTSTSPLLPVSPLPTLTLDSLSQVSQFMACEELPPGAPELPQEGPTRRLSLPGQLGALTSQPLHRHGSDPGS
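Note: peak tail current of the secondary pulse compared with the same well before compound.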

SMILES	hERG current change (%, negative = inhibition) at 10uM
CC(NC(=O)COC(=O)CNC(=O)C1CCCCC1)c1ccccc1 (centres unmarked)	-3.81%
O=C(NNC(=S)NC(=O)c1cccs1)c1ccc(NC(=O)c2ccccc2)cc1	13.7%
CC(NC(=O)C1CCCN(C(=O)c2ccc(Cl)cc2)C1)c1cccc(C(F)(F)F)c1 (centres unmarked)	-51.2%
COc1ccc([N+](=O)[O-])c(OC)c1C(=O)NC(=O)Nc1nc(C)cc(C)n1	18%
C=CCc1cccc2cc(C(=O)N(CC)CC)c(=O)oc12	-6.47%
O=C(Nc1nc2ccccc2[nH]1)c1cccc(Cl)c1	17.5%
CN(C)Cc1c(-c2ccc(Cl)cc2)nc2ccccn12	0.0702%
Cn1ccnc1/C(=N\NC(=O)c1ccc(O)cc1)c1cccc([N+](=O)[O-])c1	-22.7%
CN(C)NC1CC(=O)N(c2ccccc2)C1=O (centres unmarked)	15.9%
COc1cccc(C(=O)NC2CC3CCCC(C2)N3CC(=O)Nc2ccccc2C(F)(F)F)c1 (centres unmarked)	15.8%
O=C(Nc1ccc(-c2nc3ccccc3[nH]2)cc1)c1ccco1	-18.4%
C#CCOc1ccccc1CNC1CCN(Cc2ccccc2)CC1.O=C(O)C(=O)O	-29.3%
Cc1cccn2c(=O)c3cc(C(=O)NCCN4CCOCC4)n(C)c3nc12	-3.18%
O=C(CN1C(=O)/C(=C/c2c(F)cccc2Cl)Oc2ccccc21)NCc1ccco1	10.9%
COc1ccc(C2(O)CCN(CCCCOc3ccccc3)CC2)cc1	-70.6%
Cc1cccc(CN2CCOCCS2(=O)=O)c1	10.2%
COc1ccc(-c2nn3c(C4CCCCC4)nnc3s2)cc1OC	-15.2%
C=CCN(CC=C)CCOc1ccc(C)cc1[N+](=O)[O-].O=C(O)C(=O)O	-47.3%
Cc1nn(C)c(C)c1S(=O)(=O)NC1CCCC1	-12%
CC(=O)c1cccc(NC(=O)CN(C)S(=O)(=O)c2ccccc2)c1	-11.5%
O=C(Nc1ccc(F)c(Cl)c1)C1CCCN(C2=NS(=O)(=O)c3ccccc32)C1 (centres unmarked)	-63%
O=S(=O)(c1ccccc1)N1CCC(Oc2ccc(-n3cnnn3)cc2)CC1	-74.8%
O=C(NCCC(=O)N1CCN(c2ccccc2O)CC1)c1ccc(Br)cc1	-13.3%

SMILES	hERG current change (%, negative = inhibition) at 10uM
Cc1ccccc1N1CCN(Cc2ccc3c(c2)OCO3)CC1	-31.2%
COc1ccc(N/C=C(\C#N)S(=O)(=O)c2ccc(Cl)cc2)c(OC)c1	-8.9%
OCCC1CN(Cc2ccc(Oc3ncccn3)cc2)CCN1Cc1ccc(F)c(F)c1 (centres unmarked)	-23.6%
O=S(=O)(N/N=C\c1ccc(-c2ccccc2Cl)o1)c1ccccc1	10.4%
Cc1ccc(S(=O)(=O)NC2=C(N3CCN(Cc4ccccc4)CC3)C(=O)c3ccccc3C2=O)cc1	-16.5%
O=C(Nc1ccc(CN2CCCCC2)cc1)c1cc(Br)ccc1Cl	-20.3%
O=C(C1CCCN(c2ncnc3c2nc2n3CCCCC2)C1)N1CCN(c2ccccc2F)CC1 (centres unmarked)	-72%
O=C(c1ccco1)N1CCN(C(=O)C2CC(c3ccccc3F)=NO2)CC1 (centres unmarked)	-18.3%
O=C(Nc1cccnc1)c1cccc(-c2cc3ccccc3oc2=O)c1	14.5%
CC1=NN(C(=O)c2c(Br)cnn2C)C(O)(C(F)(F)F)C1 (centres unmarked)	-24.6%
OC1CCCN(CC(O)COC(c2ccccc2)c2ccccc2)C1 (centres unmarked)	-18%
COC(=O)C1=C(c2ccc(C(C)=O)cc2)C[C@@H]2CC[C@H]1N2C(=O)N1CCCCC1	-16.9%
CCOc1ccc(C(=O)NCCC(=O)NCCCC(=O)O)cc1	6.08%
N/C(=N\S(=O)(=O)c1ccccc1)c1ccc([N+](=O)[O-])cc1	-30%
O=C(Nc1ccc2c(c1)OCO2)C(=O)c1c[nH]c2ccccc12	22.3%
CCC(C)NC(=O)C1CCC(CNS(=O)(=O)c2ccc3c(c2)N(C(C)=O)CCO3)CC1 (centres unmarked)	6.84%
CCOC(=O)C1CCN(C(=O)Cn2cnc3sc(C)c(S(=O)(=O)N4CCOCC4)c3c2=O)CC1	-14%
COCCOC(=O)c1c(N)n(CCCN2CCOCC2)c2nc3ccccc3nc12	-53.3%
CC(=O)OC/C=C(\C)CCC=C(C)C	-0.25%
COc1ccc(/C=N/NC(=O)c2cccnc2)cc1CN1CCc2ccccc2C1	-17.9%
COc1ccccc1NS(=O)(=O)c1ccc(O)c(C(=O)OCC(=O)c2ccc(Cl)cc2Cl)c1	23.4%
CS(=O)(=O)Nc1ccc(C(=O)NCc2ccco2)cc1	0.221%
CC(C)CN1C(=O)c2ccc(C(=O)Nc3ccccn3)cc2C1=O	-14.7%

SMILES	hERG current change (%, negative = inhibition) at 10uM
O=C(COc1cccc(Br)c1)Nc1ccc(N2CCOCC2)cc1N1CCOCC1	-50.6%
Cc1ccccc1CN1CCC(C(=O)Nc2ccc(Oc3cccnc3)cc2)CC1	-48.6%
Cc1[nH]c2ccccc2c1C(=O)CN1CCCC1	5.09%
O=C(CSc1ccc2nnc(-c3ccncc3)n2n1)NCc1ccco1	-25.8%
O=C(CCc1ccccn1)NC1CCCc2c1cnn2-c1ccc(F)cc1F (centres unmarked)	3.18%
COc1ccc(S(=O)(=O)N2CC(=O)Nc3ccccc32)cc1	-6.04%
CSc1nnc(C)c(/C=C/NOCc2cccc(F)c2)n1	4.03%
COC(=O)c1cc(CSc2nnc(NC3CCCCC3)s2)oc1C	-10.1%
COc1ccccc1N1CCN(CCCCOc2c(OC)cccc2OC)CC1.O=C(O)C(=O)O	-57.9%
CCCCCCCNC(=O)C1(CC2CC(c3ccc(Cl)cc3)=NO2)CCN(C(=O)CCCCCBr)CC1 (centres unmarked)	-79%
O=C(Nc1ccccc1)c1cc(-n2cnnc2)ccc1Cl	9.46%
CC1CCN(S(=O)(=O)c2ccc3c(c2)N(CC(=O)NCc2cccnc2)C(=O)CS3)CC1	-53.3%
N#Cc1ccc(S(=O)(=O)N2CCC(C(=O)N3CCN(Cc4ccc5c(c4)OCO5)CC3)CC2)cc1	-74.2%
Cc1ccc(S(=O)(=O)N(C)CC(=O)OCC(=O)NCCN2C(=O)CSC2=O)cc1	-9.67%
Cc1ccc(OCC(=O)Nc2cc(-c3nn4c(C)nnc4s3)ccc2C)cc1	-24.7%
COc1cc2cc(C(c3nnnn3Cc3ccc(F)cc3)N3CCCCCC3)c(=O)[nH]c2cc1OC (centres unmarked)	-74%
COc1ccc(CCNCC(O)c2ccccc2)cc1.O=C(O)C(=O)O (centres unmarked)	-11.4%
CCn1nc(C(=O)NNC(=O)COc2ccccc2C)c2ccccc2c1=O	-16%
COc1ccc(N(C)C(=O)c2cnc(N3CCN(c4ncccn4)CC3)c3ccccc23)cc1	-11.8%
O=C(O)C(=O)O.O=C(c1ccncc1)N1CCN(C2CCC(c3ccccc3)CC2)CC1 (centres unmarked)	-63.4%
NS(=O)(=O)c1ccc(NCc2ccccc2OCc2ccc(F)cc2)cc1	-17%
CCC(C)c1ccc(NC(=S)NC(C)C2CCCO2)cc1 (centres unmarked)	-6.84%
COc1ccc2nc(NC(=O)C3CCN(S(=O)(=O)c4cccs4)CC3)sc2c1	-13.6%

SMILES	hERG current change (%, negative = inhibition) at 10uM
c1ccc(Cc2nnc(N3CCCCC3)c3ccccc23)cc1	-26.7%
Cc1cc(C)c(OCCN2CCOCC2)c(Cl)c1	8.09%
COc1ccc(-n2c(Cc3cccn3C)nnc2SCC(=O)Nc2cc(C)cc(C)c2)cc1	-52.4%
CCc1cccc(C)c1N(C(=O)Cn1c(CO)nc2ccccc21)C(C)COC (centres unmarked)	-5.89%
O=C(NCC(=O)N1CCN(S(=O)(=O)c2ccccc2F)CC1)c1ccc2ccccc2c1	-12.2%
COc1ccc(N2CCN(C(=O)CCc3nnc4ccc(N5CCOCC5)nn34)CC2)cc1	-5.83%
Cc1ccc2nc3c(cc(C(=O)NC4CCCC4)c(=N)n3C3CCCCC3)c(=O)n2c1	-77.2%
O=C(c1ccc(F)cc1)N1CCC(N2CCOCC2)CC1	-5.45%
Cc1cccc(C)c1N1CCc2cn[nH]c21	8.17%
Cc1[nH][nH]c(=O)c1C=Nc1ccc(C(F)(F)F)cc1	17.4%
COc1cc(/C=N/n2nnnc2N)cc(OC)c1OC	-0.774%
COc1ccc(CNc2ccc(S(N)(=O)=O)cc2)cc1	-52.6%
O=C(Nc1nc2ccc(SC(F)F)cc2s1)c1ccc(NS(=O)(=O)c2ccc(F)c(F)c2)cc1	-8.03%
O=C(CN1CCN(c2ccc(F)cc2)CC1)Nc1nccs1	-1.39%
O=C(CSc1nnc(-c2ccc(O)cc2)n1Cc1ccccc1)NNC(=O)c1ccc(Br)cc1	-4.24%
CCOc1ccc(NC(=S)NCCCN2CCN(C3CCCCC3)CC2)cc1	-47.2%
COc1ccccc1OCc1ccc(C(=O)Nc2ccccc2)cc1	11.1%
O=C(CSc1ncnc2c1cnn2-c1ccc(F)cc1)NCC1CCCO1 (centres unmarked)	13.7%
COc1cc(NC(N)=S)c(OC)cc1Cl	6.66%
Cc1cc(NC(=O)CSc2nc3c(sc4ccccc43)c(=O)n2CCCN2CCOCC2)n[nH]1	2%
